Only some compounds are listed: those with a hit (about 1.8% of all), similar ones and a draw of the others.
LYPLA1 inh: LYPLA1 (human) inhibition in PME1 counter-screen. O75608. recombinant LYPLA1, FP-Rh probe fluorescence polarization. inhibition, % at 5.9 µM. 320,000 tested, 0.16% active. AID 2174;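 active = inhibition above the mean of all tested compounds plus 3 SD, set per campaign, cut at about 14% in these data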;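 also: inhibitors block serine hydrolase probe labeling of LYPLA1 so polarization falls; 0% = enzyme with DMSO and 100% = wells lacking LYPLA1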
PAD4 FP inh: PAD4 (human) enzyme inhibition; inhibition, % at 6.36 µM; 330,000 tested, 0.41% active; recombinant PAD4, RCA probe fluorescence polarization; Q9UM07; AID 485272;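 active = percent inhibition above a cutoff equal to the mean of all tested compounds plus 3 SD, cut at about 15% in these data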;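 also: 0% = PAD4 with RCA probe and DMSO and 100% = probe without PAD4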
PME-1 primary: blocks human protein phosphatase methylesterase 1; Q9Y570; recombinant PME-1, FP-Rh probe fluorescence polarization; inhibition, % at 5.9 µM; 320,000 tested, 0.53% active;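 active = inhibition above the campaign mean of all compounds plus 3 SD, cut at about 26% in these data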;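 also: competitive labeling of PME-1 active site by serine hydrolase directed probe; 0% = PME-1 with DMSO and 100% = wells lacking PME-1 enzyme; inhibitors block probe labeling so polarization falls and inhibition rises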
Target sequence (Q9Y570 whole entry, looked up): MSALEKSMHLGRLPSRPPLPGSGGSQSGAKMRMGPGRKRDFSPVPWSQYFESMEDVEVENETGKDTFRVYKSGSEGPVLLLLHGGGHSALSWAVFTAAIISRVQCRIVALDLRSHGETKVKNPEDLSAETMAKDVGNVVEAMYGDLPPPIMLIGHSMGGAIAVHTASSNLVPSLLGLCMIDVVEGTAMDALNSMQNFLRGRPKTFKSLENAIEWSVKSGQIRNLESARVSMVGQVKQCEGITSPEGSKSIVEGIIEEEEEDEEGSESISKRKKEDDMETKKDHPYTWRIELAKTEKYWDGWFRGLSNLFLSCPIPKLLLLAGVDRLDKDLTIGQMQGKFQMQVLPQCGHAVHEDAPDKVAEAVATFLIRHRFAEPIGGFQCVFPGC
Fam108B counter: counter-screen for RBBP9 inhibitors: inhibitors of mouse Fam108B | recombinant Fam108B, FP-Rh probe fluorescence polarization | inhibition, % at 9.51 µM | 300,000 tested, 0.33% active | AID 1947;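 active = inhibition above the screen mean inhibition plus 3 SD, computed separately per campaign, cut at about 18% in these data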;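 also: inhibitors lower polarization as less probe binds the enzyme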
LYPLA2 inh: blocks human lysophospholipase 2, a PME1 counter-screen | recombinant LYPLA2, FP-Rh probe fluorescence polarization | inhibition, % at 5.9 µM | 320,000 tested, 0.38% active | AID 2177;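 active = inhibition above the screen-wide mean plus 3 SD, limit set per campaign, cut at about 26% in these data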;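 also: 0% = LYPLA2 with DMSO and 100% = wells lacking LYPLA2 enzyme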
Target sequence (O95372 whole entry, looked up): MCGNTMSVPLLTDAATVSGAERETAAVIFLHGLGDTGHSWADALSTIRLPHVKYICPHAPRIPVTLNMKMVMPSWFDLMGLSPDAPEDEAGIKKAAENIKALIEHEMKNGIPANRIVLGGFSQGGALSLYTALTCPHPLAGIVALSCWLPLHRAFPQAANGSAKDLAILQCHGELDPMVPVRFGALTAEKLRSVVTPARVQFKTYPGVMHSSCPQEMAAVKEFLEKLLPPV
GSTO1 counter: counter-screen for RBBP9 inhibitors: inhibitors of human GSTO1. 300,000 tested, 1.1% active. recombinant GSTO1, activity-based probe fluorescence polarization. inhibition, % at 5.96 µM. P78417;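 active = inhibition above the campaign mean inhibition plus 3 SD, cut at about 35% in these data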;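 also: 0% = GSTO1-1 with DMSO and 100% = wells lacking GSTO1-1 enzyme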
PAD4 FP conf: PAD4 (human) inhibition, confirmed | shares compounds with PAD4 FP inh | recombinant PAD4, RCA probe fluorescence polarization | inhibition, % at 6.36 µM | 1,200 tested, 28% active | AID 488796;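 active = mean inhibition across replicates above the hit cutoff set by the earlier primary screen, cut at about 15% in these data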;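 also: inhibitors block active-site labeling by the probe so polarization falls; 0% = PAD4 with probe and DMSO and 100% = probe without PAD4 enzyme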
The depositor's hits bear a star; . = not tested or not shown.

SMILES | LYPLA1 inh | PAD4 FP inh | PME-1 primary | Fam108B counter | LYPLA2 inh | GSTO1 counter | PAD4 FP conf
COc1ccccc1NC(=O)C1CCN(S(=O)(=O)c2cccs2)CC1 | 6 | 18* | 16 | . | 19 | . | 4
NC(=O)c1c(NC(=O)c2ccccc2)sc2c1CCC2 | -2 | -6 | 3 | 5 | 7 | 4 | .
O=[N+]([O-])c1c(Nc2ccc(O)cc2)cc(N2CCOCC2)c2nonc12 | 2 | 4 | -1 | 5 | 4 | -4 | .
ClC1(Cl)CC1CSc1nnc(-c2ccncc2)o1 (stereo unspecified) | 3 | 2 | -1 | 0 | -1 | -1 | .
Cc1csc(=O)n1CCC(=O)OC(C)C(=O)NCc1ccccc1 (stereo unspecified) | . | 4 | . | . | . | . | .
COc1ccc(-n2sc3ccc(F)cc3c2=O)cc1 | -1 | 31* | 6 | . | 4 | . | 30*
COc1ccc(OC)c(/C=N/NC(=O)c2ccc3nc[nH]c3c2)c1 | -2 | -2 | 0 | -1 | -2 | 5 | .
CCOc1cc(/C=C2\SC(=Nc3ccc(CC)cc3)NC2=O)ccc1OCC(=O)O | -10 | -12 | -42 | -21 | -10 | -79 | .
O=C(NCc1cccc(OC(F)(F)F)c1)c1cccc2c1C(=O)c1ccc(-c3ccc(F)cc3OCc3ccccc3)cc1S2(=O)=O | . | 4 | . | . | . | . | .
CCOC(=O)c1sc2nc(CSc3ccccc3)nc(N3CCC(C(N)=O)CC3)c2c1C | -1 | 40* | 2 | 1 | 0 | -7 | -1
O=C1CCCC(O)=C1N=Nc1c(Cl)cc(Cl)cc1Cl | 10 | 36* | 15 | 5 | 22 | 18 | 1
COc1cc(C2C(C#N)=C(N)Oc3n[nH]c(-c4cccnc4)c32)ccc1OCC(N)=O (stereo unspecified) | 3 | 21* | 4 | -1 | -2 | 14 | 5
COc1ccc(CNC(=O)C(C)OC(=O)CO/N=C(\C)c2ccc3c(c2)OCO3)cc1 (stereo unspecified) | 0 | 0 | -1 | 0 | 1 | 0 | .
O=c1c2cc(F)ccc2sn1-c1ccc(F)cc1 | 2 | 30* | 8 | . | 12 | . | 25*
Cc1ccc(Cl)cc1NC(=O)CN1C(=O)COc2ccc(S(=O)(=O)N3CCOCC3)cc21 | 1 | 3 | 0 | 0 | 6 | 1 | .
CCN(CC)c1ccc(C(=O)c2ccccc2C(=O)O)c(O)c1 | 13 | 21* | 9 | 9 | 13 | 10 | 26*
CCc1nnc(N/N=C/c2cccs2)n1N | 1 | 34* | -1 | 1 | -5 | 17 | -6
COc1cc(C(=O)NCCCN2CCCC2=O)cc(Br)c1OCc1ccccc1 | -2 | -5 | -4 | . | 1 | . | .
Cc1ccc(C(=O)NC(=S)N2CCN(c3ccc([N+](=O)[O-])cc3)CC2)cc1 | -4 | -5 | 4 | -1 | 4 | 4 | .
Cc1cc2ccccc2n1CCNC(=O)COc1ccccc1 | -1 | 23* | -9 | 5 | 0 | 0 | 9
CC(=O)N1CC=C2C(C#N)=C(N)C(C#N)(C#N)[C@H](c3ccoc3)[C@H]2C1 | 3 | 0 | 3 | 8 | 7 | 5 | .
CC(NC(=O)c1c(O)c2ccccc2[nH]c1=O)c1ccccc1 (stereo unspecified) | 0 | 16* | -8 | -2 | -3 | 3 | 5
Cc1ccc(NC(=O)Nc2cccs2)cc1 | 3 | 0 | 18 | 9 | 4 | -1 | .
O=C(Oc1ccc(-c2cnc3ccccc3n2)cc1)c1ccco1 | 1 | 36* | -4 | 4 | 0 | 1 | 35*
O=C(c1c(F)c(F)c(F)c(F)c1F)N1CCN(Cc2ccc3c(c2)OCO3)CC1 | -1 | 2 | -4 | 1 | -1 | 8 | .
SMILES | LYPLA1 inh | PAD4 FP inh | PME-1 primary | Fam108B counter | LYPLA2 inh | GSTO1 counter | PAD4 FP conf
CCN(CC)S(=O)(=O)c1ccc2c(c1)c(=O)c(C(=O)N1CCN(c3ccccn3)CC1)cn2C | -4 | 20* | 3 | -2 | -10 | -1 | -4
COc1cc(/C=N/Nc2nncn2N)ccc1OCc1c(C)no[n+]1[O-] | 1 | 45* | 5 | 1 | 2 | 16 | -9
COc1cc(C2C(C#N)=C(N)Oc3n[nH]c(-c4cccnc4)c32)cc(Br)c1O (stereo unspecified) | 0 | 21* | -2 | -6 | -5 | 14 | -4
COc1ccccc1NC(=O)CSc1nnc2ccc(-c3ccccn3)nn12 | -1 | -2 | 8 | 3 | 5 | -2 | .
CCC(CC)C1C(C#N)=C(N)Oc2cc(C)oc(=O)c21 (stereo unspecified) | -3 | -5 | -2 | 4 | -5 | -2 | .
COc1cc2c(cc1OC)C(c1cc(OC)c(OC)cc1[N+](=O)[O-])N(C(C)=O)CC2 (stereo unspecified) | -3 | -4 | 2 | 1 | -2 | 4 | .
COCCCNc1nc2c(-c3ccc(Cl)cc3)nnn2c2ccccc12 | 4 | 4 | 0 | 1 | 1 | 1 | .
CCCCCCCCN1[C@@H](CC(=O)OC)c2cc(F)ccc2S1(=O)=O | 2 | 3 | -3 | 5 | 5 | 6 | .
CCC(=O)Nc1ccc(C(=O)CN2C(=O)NC3(CCCCCC3)C2=O)cc1 | -6 | 30* | -4 | . | 1 | . | -3
O=C(Nc1nc(=O)c2ccccc2s1)c1ccccc1 | -1 | 24* | -9 | 3 | -2 | -7 | 2
CC(=O)Nc1nc(=O)c2ccccc2s1 | 1 | 4 | 2 | -4 | 1 | 5 | .
Cc1nc(SCC(=O)c2ccccc2)[nH]c(=O)c1Oc1ccc(Cl)cc1 | 0 | 21* | 4 | -1 | -1 | -2 | 3
Cc1cccc(C)c1NC(=O)CNC(=O)c1ccc2c(c1)NC(=O)CS2 | . | -1 | . | . | . | . | .
CCc1ccc(-c2nc(SCC(=O)NC3CC3)n[nH]2)cc1 | 1 | -6 | 0 | 3 | 1 | 5 | .
CN(C)c1cccc(O)c1 | 1 | 22* | -6 | . | 7 | . | 2
O=C(NCc1ccncc1)C(=O)NCC1OCCN1S(=O)(=O)c1ccc(F)cc1 (stereo unspecified) | 0 | 1 | 3 | -2 | 7 | 3 | .
CC(C)c1ccc(OCc2nc(-c3ccccn3)no2)c(Br)c1 | 2 | 20* | -8 | -2 | 12 | -4 | -3
CC1=NN(c2ccccc2)C(=O)C1C=Nc1ccc(N(C)C)cc1 (stereo unspecified) | 2 | 51* | 10 | 1 | 1 | 63* | 1
